A number with no mark means an inactive call. The rule behind the calls is not given here.
B1: design_607_777643b9-bd23-49d1-80ae-2b1434974efa_2270_dldesign_0_cycle1_af2pred (protein)
chain: AAADATVDAAIAKLRALGKEYPEGADAFNQLADNLKKAAAKAKTPEAKIAAAKKAMATAEHILKTTKEAEERAKKRKEEEEK
B2: design_607_777643b9-bd23-49d1-80ae-2b1434974efa_1562_dldesign_0_cycle1_af2pred (protein)
chain: GKELLEKIKKLSEEAVFATADDPEKGKEKLEEAKKLVKEAEKLPEAPKAKEALEKAEKVSKSIIEDIEKAK
B3: design_607_777643b9-bd23-49d1-80ae-2b1434974efa_2298_dldesign_0_cycle1_af2pred (protein)
chain: VTPEELAEAAKKKDELLDAAFAALQAAKTVEEVEAVAKEFLAKAEELGKDPRYAAAAESFKKILTRMKEAAVKAIK
B4: design_607_777643b9-bd23-49d1-80ae-2b1434974efa_1959_dldesign_0_cycle1_af2pred (protein)
chain: MEKAEEYLEEAKKALEKAEEYIAKAAADPANRAAYAAKAAQYAQEARILADGLELVDPSMKPEAEELRERARELIKKLAAVL
B5: design_607_777643b9-bd23-49d1-80ae-2b1434974efa_1448_dldesign_0_cycle1_af2pred (protein)
chain: AAAEEARKAAITAAADTLAEADGDVYLAANELAKKVGPEAGKAILEKAKAARKEALAAIKEDPAAGAALAKRKGEEILKEAKELIEKA
B6: design_607_777643b9-bd23-49d1-80ae-2b1434974efa_2469_dldesign_0_cycle1_af2pred (protein)
chain: KKITMEEQETLVNSSDDAAYYDVINTPEAAEKAKEAKATRDSLVAKWKAEDPEGGEKLKKVADHIYENSYKISKRILEEKKE
B7: design_607_777643b9-bd23-49d1-80ae-2b1434974efa_1961_dldesign_0_cycle1_af2pred (protein)
chain: SEEEAKKKAEKAAEEAKKLAKEGAKFPEKAEELTEKAKEIAKELAKAGFPKLGSEAAAAAHEAQAEANLKKR
B8: design_607_777643b9-bd23-49d1-80ae-2b1434974efa_1637_dldesign_0_cycle1_af2pred (protein)
chain: MEKDEALVERAFEAGGELFEKYPEGSKIASAMIRAATIARKDPEAGLEYLRERGLELGEEVAEEATERFRKILEEL
B9: design_607_777643b9-bd23-49d1-80ae-2b1434974efa_1995_dldesign_0_cycle1_af2pred (protein)
chain: EKEKELKEEVKEAGKRAEERVSRRAAKATNQQQKEATKALADNAIASIRKLAEEKGKETGKEEEFKKLAEEAEKKISAIVEAV
B10: design_608_fd41b8f9-4da9-4c78-93ec-aaa316ed4933_178_dldesign_0_cycle1_af2pred (protein)
chain: AATEEANKALLEAKEAIVDAYNEKYKLDPEEGKKLRKELLKKLAEAYASENAAEKLKEIKKEAKKLAEEYEKKN
B11: design_607_777643b9-bd23-49d1-80ae-2b1434974efa_1871_dldesign_0_cycle1_af2pred (protein)
chain: DMKEEAKKVAKEAKEVAKKVYELDPAKGSELSAKIHEAEALVKHPKFAEEGLKELKETLKKAKELLKKLE
B12: design_607_777643b9-bd23-49d1-80ae-2b1434974efa_1601_dldesign_0_cycle1_af2pred (protein)
chain: ASEEVKKQAEASSAAYREAKKVAKYVKANAADPKAAEIAKKANALIEEAMTGDAETAEKKTKEIAKLAKE
B13: design_607_777643b9-bd23-49d1-80ae-2b1434974efa_2203_dldesign_0_cycle1_af2pred (protein)
chain: SAVEKEKEELKKEVEEAKKEAEKVIAGGTLEEGAKVADKAYQLAAEAASLGPEAEDIEKEAREVARRLREYGKERRA
B14: design_607_777643b9-bd23-49d1-80ae-2b1434974efa_1272_dldesign_0_cycle1_af2pred (protein)
chain: EEAFKEAGEKALEYAEKVLKLAKKEPEVLEKAEKGLELLKKGIETGDKDLLVKARSYFLQVASYASPEVAEVAEKAAEYIDEAYILLS
B15: design_607_777643b9-bd23-49d1-80ae-2b1434974efa_1377_dldesign_0_cycle1_af2pred (protein)
chain: AEVAALVKKASEAMGEARFNANAAEKIPEEAEEYAKKAEEAIKAFRDALAQIRALAAEASPETLAAADRAEARLKELEKKVKEALKK
B16: design_607_777643b9-bd23-49d1-80ae-2b1434974efa_1467_dldesign_0_cycle1_af2pred (protein)
chain: AEERAKKVIKEAEELRKEAIALAEKYKENPEVRKLAVEAAHYALLAISAAKAGVKFLPYAEEYLKKAKELYEKGKALAEALEKEKEEK
B17: design_607_777643b9-bd23-49d1-80ae-2b1434974efa_2143_dldesign_0_cycle1_af2pred (protein)
chain: GMEEEEKRREELKKKAEELIKKAHEAYENSAEASVTNKEAAEIYREAAKLYKKAAEAYRSGEKVEEGEKYEEEAKAKEKEAKALLEK
B18: design_607_777643b9-bd23-49d1-80ae-2b1434974efa_2358_dldesign_0_cycle1_af2pred (protein)
chain: MEEEAKRILEEAEKKAKEAEAIAKSGKNTKEAEKLAREALKLVKENAPIIPKEEALKAAKKALEVLFEATEAAN
B19: design_607_777643b9-bd23-49d1-80ae-2b1434974efa_2272_dldesign_0_cycle1_af2pred (protein)
chain: NTQKAADKFSEAVRNLREAAKLGGEEVKEMAEKAILAAADDPEKGVEQAEKLLKYVKENVSEEVAKLVEEALKNFKEMAKLLN
B20: design_607_777643b9-bd23-49d1-80ae-2b1434974efa_1681_dldesign_0_cycle1_af2pred (protein)
chain: HMTPEQIAAAKATAAAAAALAANAATTTQAQITAVMDAAAAAMPEFADTFATLRATMLANYADKAGVAKGLAAVARMLAASAKAAE
B21: design_607_777643b9-bd23-49d1-80ae-2b1434974efa_2300_dldesign_0_cycle1_af2pred (protein)
chain: GKKEEAKKYAEEAKKKIKELAKKAEKSTDEEEVKKLAEKARELAKKAIEYAKKELTPEEAAKVAKELSEAAHEAHEAAAIGLFNIRKK
B22: design_607_777643b9-bd23-49d1-80ae-2b1434974efa_1990_dldesign_0_cycle1_af2pred (protein)
chain: MKEIIKLESESLRKLVRVAREVAEADPSLKPLAEEAILAAADNPEEGAKKVEELAKASLKVEGGEEYAKKLKEVAEKLKEVEEIYK
B23: design_608_fd41b8f9-4da9-4c78-93ec-aaa316ed4933_161_dldesign_0_cycle1_af2pred (protein)
chain: ITEEQKKVAEKLVERAEEVGKKAIEAGYPELGKKVLELAKETRKALEVSAEEAAKKAAELAQLKAEAEFEIKK
B24: design_607_777643b9-bd23-49d1-80ae-2b1434974efa_2486_dldesign_0_cycle1_af2pred (protein)
chain: AAEKEAAKAEAAKLVEEAADAAVEKGAEGVEAIIKELEKAAKAASPEARVYYEKAIRTAKSLAEDVKELEN
B25: design_607_777643b9-bd23-49d1-80ae-2b1434974efa_2248_dldesign_0_cycle1_af2pred (protein)
chain: AAAEAAAKAKEAAKKAAAIAKEGIAKQEKAAKEGDAEKVREIAKEVRTKLAAEAKATPEGAKAYAAAAHDVYEAAAEYSQEAKKAK
B26: design_607_777643b9-bd23-49d1-80ae-2b1434974efa_2258_dldesign_0_cycle1_af2pred (protein)
chain: AAVEEAKAALKKRYEKALKLAKEASEELYKEVVEKYKEYVAAAEAAKDPAEKVAALTAGNAFMYELIAEARSEIERKKEE
B27: design_607_777643b9-bd23-49d1-80ae-2b1434974efa_2236_dldesign_0_cycle1_af2pred (protein)
chain: EAKKYAEKAEKLAKEAEESTDDYEKAKKYAEEARKYAKKAVAYAKANPEDKEAKELAKKAIEAAHKAQEALAEAKAN
B28: design_608_fd41b8f9-4da9-4c78-93ec-aaa316ed4933_71_dldesign_0_cycle1_af2pred (protein)
chain: AKEEKEKEIEKLKKKAERLAERAKKVAEEAEKAGFEEVAKKIKEKAKELEKAAESMKEDYEKGKKEASEKAGELSEVMAEAKYLLAKK
B29: design_608_fd41b8f9-4da9-4c78-93ec-aaa316ed4933_3_dldesign_0_cycle1_af2pred (protein)
chain: GMEEESKAYKEALDKLSELGKEAEKAAKKGNEEVRKKLLKLKEEAEKKLDEGFEKGKEAAKEAKKFIEEKLKEVKKLLKELE
B30: design_607_777643b9-bd23-49d1-80ae-2b1434974efa_2023_dldesign_0_cycle1_af2pred (protein)
chain: SAEAAAVKAEVDALTAAAVAATPEEAAKLGSQAAALAYEAAAEYASLSAREKDPEKAAEYKALADALREAARAARDRVAAAIAAKLA
B31: design_607_777643b9-bd23-49d1-80ae-2b1434974efa_2234_dldesign_0_cycle1_af2pred (protein)
chain: SAAVKAAAEKAIAAFEAVAKKAKKAAEEGAKPEEVEKLRKELEKARKAGKEVAKKAAADPELVKKLSNAAFEAYEAIAEAAFAA
B32: design_607_777643b9-bd23-49d1-80ae-2b1434974efa_2448_dldesign_0_cycle1_af2pred (protein)
chain: SAEEEAKKLLEEAKKLAEEAGKSKDPEEAEKLAREAIKLAEKAAKLGLKEEASKVAHLARENLAEAQYRYRKEKK
B33: design_607_777643b9-bd23-49d1-80ae-2b1434974efa_2342_dldesign_0_cycle1_af2pred (protein)
chain: SEAQKEGKAFSAMMKTASEKGKELSKKTGTPLAEMAKIVQDIADAYAKGPEEIKKVAKTPEAKELATAAYDTYEKTYKA
B34: design_607_777643b9-bd23-49d1-80ae-2b1434974efa_1383_dldesign_0_cycle1_af2pred (protein)
chain: DGEEFLKKLKERGELIKKKYPVAAEEITKITDEAVKVAQKGIEDPEKFEEYKKEATDLLHKAREIGAEKEVEAKL
B35: design_607_777643b9-bd23-49d1-80ae-2b1434974efa_1902_dldesign_0_cycle1_af2pred (protein)
chain: DVEKVAKEAIEKLEEYGKRVPELAPEAKKAIERVKRRKEEGEKNPKFAPASIEAIKDTAENLKKKAEKLEKA
B36: design_607_777643b9-bd23-49d1-80ae-2b1434974efa_1699_dldesign_0_cycle1_af2pred (protein)
chain: SEKVEEVAKKEAEKIKEVAKKYGIEEEGKKAVERLKKKAEEAKKWKKPEIGAESVKTYGEGALKSVEILGKKKAA
B37: design_607_777643b9-bd23-49d1-80ae-2b1434974efa_1839_dldesign_0_cycle1_af2pred (protein)
chain: GMEAGKKALAEADKAGAAAIAAAKAGDVKAASAAAGEAYFYLAEAYVEFGPEADEEIKAKRQALLDALKKATAEAAA
B38: design_608_fd41b8f9-4da9-4c78-93ec-aaa316ed4933_199_dldesign_0_cycle1_af2pred (protein)
chain: AEEYRKKAKELAEKAKKYVEKLKADPENAEEYYKKAVEYIHKLYELAAEAESEGHPEVAKEIRELARKIGEEAKKAYEEVKA

Target: VTCN1, Q7Z7D3
Sequence (Q7Z7D3 whole entry): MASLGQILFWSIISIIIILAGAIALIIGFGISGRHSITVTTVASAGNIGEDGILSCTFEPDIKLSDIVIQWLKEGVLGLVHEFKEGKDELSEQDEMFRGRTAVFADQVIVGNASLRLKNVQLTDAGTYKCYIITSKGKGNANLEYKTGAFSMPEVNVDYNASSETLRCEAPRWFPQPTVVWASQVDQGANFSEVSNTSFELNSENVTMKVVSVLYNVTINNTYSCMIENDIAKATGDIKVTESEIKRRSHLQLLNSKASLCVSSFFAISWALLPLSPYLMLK

Binder	binding in a display sort
B1	not found
B2	not found
B3	not found
B4	not found
B5	not found
B6	not found
B7	not found
B8	not found
B9	not found
B10	not found
B11	not found
B12	not found
B13	not found
B14	not found
B15	not found
B16	not found
B17	not found
B18	not found
B19	not found

Binder	binding in a display sort
B20	not found
B21	not found
B22	not found
B23	not found
B24	not found
B25	not found
B26	not found
B27	not found
B28	not found
B29	not found
B30	not found
B31	not found
B32	not found
B33	not found
B34	not found
B35	not found
B36	not found
B37	not found
B38	not found

From article PMC13494018
